Assay outcomes: PubChem BioAssay, National Center for Advancing Translational Sciences (NCATS)
TDP1 cell noCPT – qHTS for Inhibitors of human tyrosyl-DNA phosphodiesterase 1 (TDP1): qHTS in cells in absence of CPT. AID 686978, 2013. 15% of 420,000 active. DT40 Tdp1-/- hTDP1 cells, no CPT, ATP luminescence, 48 h. Potency, µM (series often up to 46.2 µM), usual class: inhibitors; further: nearly all actives have a fitted effect of over 55% in size
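Growth kinetics read by CellTiter-Glo luminescence after ≥48 hr at 37 °C. Cells: DT40 Tdp1-/- stably carrying human TDP1, 400 per well, compound exposure in the absence of CPT (DMSO vehicle).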
TDP1 cell CPT – growth inhibition of DT40 Tdp1-/-;hTDP1 cells with camptothecin (screen for TDP1 inhibitors). chicken DT40 Tdp1-/-;hTDP1 cells + 20 nM CPT, ATP luminescence, 48 h. 12% of 420,000 active. AID 686979. Potency, µM (top dose mostly 46.2 µM), hits mostly inhibitors; further: nearly all actives have a fitted effect of over 55% in size
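Cell growth measured by CellTiter-Glo luminescence after a minimum 48 h, 37 C compound exposure with 20 nM CPT in Tdp1-knockout DT40 cells stably expressing hTDP1, seeded 400/well; qHTS titration format.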
ALOX12 inh – ALOX12 (human) lipoxygenase inhibition | P18054 | purified 12hLO, xylenol orange hydroperoxide absorbance | Potency, µM (highest dose often 108 µM), actives largely listed as inhibitors | 1.1% of 580,000 active | AID 1671190
Target sequence (P18054 whole entry, looked up): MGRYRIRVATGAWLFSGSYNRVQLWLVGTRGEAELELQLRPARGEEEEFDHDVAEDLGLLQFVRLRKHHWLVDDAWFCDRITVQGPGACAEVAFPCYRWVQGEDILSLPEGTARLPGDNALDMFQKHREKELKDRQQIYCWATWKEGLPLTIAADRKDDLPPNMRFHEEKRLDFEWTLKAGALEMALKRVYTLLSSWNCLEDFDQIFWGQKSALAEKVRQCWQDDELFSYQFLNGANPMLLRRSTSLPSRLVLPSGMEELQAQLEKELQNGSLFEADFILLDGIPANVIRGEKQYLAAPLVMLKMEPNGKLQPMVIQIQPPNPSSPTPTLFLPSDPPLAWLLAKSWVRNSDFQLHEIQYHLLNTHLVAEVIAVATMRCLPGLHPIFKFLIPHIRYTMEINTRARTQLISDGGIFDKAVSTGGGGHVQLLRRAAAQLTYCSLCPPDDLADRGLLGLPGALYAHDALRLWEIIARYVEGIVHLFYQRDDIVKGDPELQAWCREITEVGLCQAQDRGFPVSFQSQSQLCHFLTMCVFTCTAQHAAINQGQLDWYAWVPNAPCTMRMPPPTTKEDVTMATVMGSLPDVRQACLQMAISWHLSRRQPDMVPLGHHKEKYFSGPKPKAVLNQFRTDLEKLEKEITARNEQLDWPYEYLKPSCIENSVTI
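Hydroperoxide product was detected by ferrous iron/xylenol orange as the 573 to 405 nm absorbance ratio. Arachidonic acid at 40 uM (final) was turned over for 30 min at room temperature by 150 nM human 12hLO, pH 7.0 Hepes buffer, after 15 min compound preincubation.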
ELG1 DNA repair – ELG1-dependent DNA repair inhibition; Potency, µM (top dose mostly 46.1 µM), usual class: inhibitors; HEK293T ELG1-luciferase reporter, luminescence, 16 h; DNA damage induced by 5-fluorouridine; AID 504467; 2.3% of 330,000 active; further: nearly all actives have a fitted effect of over 55% in size
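5-Fluorouridine DNA damage + compound/DMSO, 2,000 cells/well, 16 h, 37 °C/5% CO2. ONE-Glo, 30 min RT, luminescence. Readout = decrease in reporter signal.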
VP16 counter – inhibits Gal4-VP16 luciferase reporter, ROR gamma counter-screen. Drosophila S2 Gal4-VP16 UAS-luciferase, luminescence, 20 h. Potency, µM (top dose mostly 53.6 µM), usual class: inhibitors. 3.5% of 310,000 active. AID 2546;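 further: Gal4-VP16 expression switched on by copper sulfate through the metallothionein promoter; nearly all actives have a fitted effect of over 50% in size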
RORg inh – inhibitors of mouse ROR gamma transcriptional activity | Drosophila S2 Gal4-RORgamma UAS-luciferase reporter, 20 h | Potency, µM (series often up to 53.6 µM), hits mostly inhibitors | 5.4% of 310,000 active | P51450; further: nearly all actives have a fitted effect of over 60% in size
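Stable Schneider cell line, Gal4 DNA-binding domain fused to ROR gamma, UAS-luciferase. Cmpd 1 hr RT → CuSO4 700 uM final → 20 hr RT → luciferase reagent 10 min → luminescence.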
Numbers stand for hits; n = inactive; u = inconclusive; x = no result given; [ ] = remark or other dose. Rows were chosen to be rich in hits. Some 15% of all compounds tested hit in one or more screens of this group. The call rests on the fitted dose curve; in most records, active means well fitted curve in the direction sought with a large enough effect; inconclusive means small, poorly fitted or top-dose-only effect, or another doubt; inactive means no such curve, though single readings can be large; an effect the other way counts as inactive or inconclusive.

SMILES	TDP1 cell noCPT	TDP1 cell CPT	ALOX12 inh	ELG1 DNA repair	VP16 counter	RORg inh
CN(Cc1ccccc1)C(=O)Cn1c(=O)n(C)c2ccccc21	x	x	n	x	x	x
CC(NC(=O)C12CC3CC(CC(C3)C1)C2)c1cccs1 (centres undefined)	x	x	n	x	x	x
COc1ccccc1NC(=S)NC(=O)CC(C)C	u	u	n	n	13µM	2.2µM
CC(C)NC(=O)c1onc(CSc2ccc(C(C)C)cc2)c1C(=O)O	u	n	n	n	20µM	u
O=C(c1cnccn1)N1CCc2c(n(Cc3ccccc3)n(-c3ccccc3)c2=O)C1	x	x	n	x	x	x
CC(C)C(=O)NC1CCN(c2cn[nH]c(=O)c2)CC1	x	x	n	x	x	x
Cc1nc(SC2CC(=O)N(c3ccccc3)C2=O)n[nH]1 (centres undefined)	5.2µM	1.5µM	n	n	4.5µM	4.5µM
COc1ccc(N=C2NN=C(c3c(C)[nH]c4ccccc34)CS2)cc1	23.1µM	u	u	u	n	n
CCCN1CCC2(CC1)C(C#N)=C(N)Oc1c2sc2nc(C)cc(C)c12	u	u	u	n	n	n
CC(C)n1c(SCC(=O)Nc2ccccc2)nc2c1c(=O)n(C)c(=O)n2C	u	u	n	n	n	u
Cc1ccc(C(=O)CC(=O)c2ccccc2C)c(O)c1	2.3µM	2.6µM	n	n	5.6µM	3.5µM
N#Cc1cccc(OCc2ccc(C#N)cc2F)c1	x	x	n	x	x	x
CC(O)CNc1nc2c(c(=O)n(Cc3ccccc3)c(=O)n2C)n1Cc1ccccc1 (centres undefined)	x	x	n	x	x	x
Cc1cc(F)ccc1NCc1ccccc1-c1nnc(-c2ccccc2Cl)o1	21µM	u	n	x	x	x
COc1nc(Nc2cccc(C)c2)nc(N2CCCCC2)n1	16µM	18µM	u	n	n	n
O=C(NC(=O)N1CCN(c2ccc([N+](=O)[O-])cn2)CC1)c1c(Cl)cccc1Cl	u	9.2µM	x	n	n	n
Cc1ccc(CSc2nc3ccncc3n2Cc2ccc(C(=O)NCCN3CCCC3)cc2)cc1	x	x	n	x	x	x
CN(C)c1ccc(C=c2c3ccccc3n3c2cc(-c2ccccc2)[n+]3C)cc1	0.37µM	0.58µM	40µM	x	x	x
c1ccc(CSc2ccc3nnc(-c4ccccn4)n3n2)cc1	21µM	u	n	n	n	n
Cc1onc(-c2ccc(Cl)cc2Cl)c1-c1csc(N/N=C/c2ccccc2Cl)n1	12µM	u	n	n	n	n
CN1C(=O)Cc2ccccc2C1C(=O)NC1CCCC1 (centres undefined)	x	x	n	x	x	x
CCc1nnc(NC(=O)CSc2nnc(COc3ccccc3)n2-c2ccc(C)cc2)s1	n	u	n	n	n	n
Cc1nnc(NC(=O)CSc2ncc(-c3ccccc3)[nH]2)s1	n	n	u	n	n	n
CCn1c(C(=O)N2CCC(C(=O)NCCc3ccc(C)cc3)CC2)cc2sccc21	21µM	16µM	n	x	x	x
Cc1ccc(NC(=O)CCNS(=O)(=O)c2ccc3c(c2)CCC(=O)N3)cc1F	u	n	n	n	n	n
SMILES	TDP1 cell noCPT	TDP1 cell CPT	ALOX12 inh	ELG1 DNA repair	VP16 counter	RORg inh
N#Cc1ccc(CCC(=O)NCc2cccnc2)cc1	x	x	n	x	x	x
N/C(Cc1cccc2ccccc12)=N\OC(=O)c1ccc2c(c1)OCO2	21µM	16µM	n	n	u	n
CCCCN(C)C(=O)c1ccc2c(c1)N(Cc1ccc(F)cc1)C(=O)c1ccccc1S2(=O)=O	16µM	16µM	n	x	x	x
CCOc1ccc(-c2c(C)sc3nc[nH]c(=O)c23)cc1	16µM	u	n	n	n	n[1.91 µM]
COc1cccc(C2C(C(=O)Nc3ccccc3OC)=C(C)Nc3nc4ccccc4n32)c1 (centres undefined)	14.6µM	u	n	x	x	x
COc1ccc(S(=O)(=O)N2CCCC2)cc1OC	u	n	n	n	n	n
CC1(C)Cc2ccccc2C(NNC(=O)c2ccccn2)=N1	21µM	18µM	n	u	0.1µM	0.05µM
Cc1nccnc1N1CCC(N2CCCC(C(=O)NCCc3ccccc3)C2)CC1 (centres undefined)	x	x	n	x	x	x
COC(=O)CCCCCN1C(=O)NC(c2ccccc2)C(C(=O)OCc2ccccc2)=C1C (centres undefined)	16µM	21µM	n	n	u	u
COC(=O)CC1CCN(C(=O)C[C@H]2NC(=O)c3ccccc3NC2=O)CC1	x	x	n	x	x	x
COc1ccc2[nH]c3c(c2c1)CCN1C(=O)C(CC(=O)NCCC2=CCCCC2)C[C@H](C(=O)N2CCOCC2)[C@@]31CCC1CCCC1 (some centres undefined)	n	n	n	n	x	x
COCCNC(=O)[C@H]1C[C@H](Oc2ccccc2)CN1S(=O)(=O)c1c(C)noc1C	x	x	n	x	x	x
COc1ccc(CNC(=O)N2CCCCCC2CN2CCOCC2)cc1 (centres undefined)	x	x	n	x	x	x
c1ccc(-c2cc(CSc3nc4ccccc4[nH]3)on2)cc1	21µM	12µM	n	n	u	n
COc1ccc([C@H]2C[C@@H](n3cc(C4CC4)nn3)[C@H](O)CN2CC2CCCCC2)cc1	21µM	u	n	x	x	x
C[C@]12c3[nH]c4cc(-c5ccco5)ccc4c3CCN1C(=O)[C@@H](CC(=O)NCCC1=CCCCC1)C[C@@H]2C(=O)N1CCOCC1	21µM	16µM	x	n	x	x
COCCNC(=S)Nc1ccc2nc(N3CCOCC3)cc(C)c2c1	n	n	u	n	n	u
CCc1nonc1NC(=O)c1oc2cc(C)c(Cl)cc2c1C	9.2µM	u	n	n	n	n
CCc1ccccc1S(=O)(=O)N1CCC(n2cnnc2C(C)C)CC1	x	x	n	x	x	x
COc1cc2c(c3c1c(=O)c1ccccc1n3C)C=CC(C)(C)O2	x	x	n	x	x	x
COCc1cccc(-c2csc(C(C)(NC(C)=O)c3ccc(OC)cc3)n2)c1 (centres undefined)	u	18µM	n	x	x	x
Cc1ccccc1N=C1NC(=O)CC(c2ccccc2)S1 (centres undefined)	n	n	n	n	u	8.9µM
O=C(NC(c1ccccc1)c1ccccc1)c1cccs1	x	x	n	x	x	x
O=C(NCc1ccc(F)cc1)C1CCN(c2cnccn2)CC1	u	18µM	n	n	n	n
CCOC(=O)[C@]12CCCC=C1N(Cc1ccc(Cl)cc1Cl)C(=O)[C@H](CC(=O)NCCC(C)C)C2	21µM	u	n	x	x	x
Cc1ccc(C(=O)/C=C/Nc2ccccc2C(N)=O)o1	n	n	u	x	n	n
O=C(Nc1cccc(F)c1)Nc1ccc2n(c1=O)C[C@H]1C[C@@H]2CN(C(=O)c2ccc(F)cc2)C1	x	x	n	x	x	x
CCOC(=O)c1c(-c2cccc([N+](=O)[O-])c2)csc1NC(=O)CCCOc1ccccc1	n	n	n	u	8.9µM	u
